# Measured values taken from PubChem BioAssay (NCI).
# Compounds without any hit were thinned out: in the full panel of roughly 83,000, 20% have a hit.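 48-hour exposure, single concentration, 96-well plates; percent growth endpoint where 0 means no net growth. Active: below 10.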 Unmarked numbers belong to inactive results. Active and inactive are the calls of the source.
# System: HL-60(TB) leukemia
# Assay: NCI-60 one-dose screen, 48 h (100 = growth as untreated, 0 = no growth, -100 = all killed)
# Conditions: 10 µM unless noted
row,SMILES,growth
1,Clc1ccc2c(c1)nnn1c3ncccc3c(Br)c21,113%
2,COc1cc(-c2n[nH]nc2-c2ccccn2)cc(OC)c1OC,83.3%
3,COc1cc2c3c(c1)nc(C)n3CCC2,99.7%
4,CCCCCCCCCCCCCC1=NCCN1CCO,2.28% (active)
5,CC1=C(C(=O)Nc2ccccc2)C(c2ccc3c(c2)OCO3)NC(=S)N1 (stereo not given),104%
6,CN1C[C@@H](c2ccc(Cl)cc2)[C@]2(NC(=S)N(c3ccccc3)C2=O)[C@@]12C(=O)NC1C=CC(Br)=C[C@H]12 (stereo not given in full),40.2%
7,CCOc1ccc(NC(=O)Nc2cc(C(C)C)ccc2C)cc1,95.2%
8,CCCCNP1(NCCCC)=NP(NCCCC)(NCCCC)=NP(NCCCC)(NCCCC)=NP(NCCCC)(NCCCC)=N1,-59.3% (active)
9,C=C(C)[C@@H]1CC[C@]2(C(=O)N3CCN(C)CC3)CC[C@]3(C)[C@H](CC[C@@H]4[C@@]5(C)CC[C@H](OCCC#N)C(C)(C)[C@@H]5CC[C@]43C)[C@@H]12,73.8%
10,O=C1C(=O)c2ccccc2C(O)=C1CCCc1ccc(Oc2ccccc2)cc1,44.3%
11,COc1ccc2c(c1OC)C(=O)O[C@@H]2[C@H]1c2c(c(C#CC#Cc3ccc(F)c(F)c3)c3c(c2OC)OCO3)CCN1C,76.9%
12,O=C1CC23OC(C(O)c4ccccc4N12)C1C(c2ccccc2)=NOC13 (stereo not given),8.01% (active)
13,N#C/C(=C\c1ccc(-c2cccc(Cl)c2)o1)C(=O)Nc1ncc(Cc2ccc(Cl)cc2)s1,83.9%
14,COc1ccc(-c2cc(-c3cccs3)n(N=O)c(=O)c2C#N)cc1,94.7%
15,Cc1ccc(C(=O)/C(=C\c2ccc([N+](=O)[O-])cc2)S(=O)Cc2ccc(F)cc2)cc1 (stereo not given),-7.36% (active)
16,Cn1cc(-c2csc(-c3ccccc3)n2)c2cccnc21,3.19% [100 µM] (active)
17,COc1ccccc1CNCCCN1C(=O)c2ccc3c4c(ccc(c24)C1=O)C(=O)N(CCCCNCCCN)C3=O,-34.2% (active)
18,CN(C)CC(O)c1ccc2cc(Br)c3ccccc3c2c1 (stereo not given),43.7%
19,NC(=O)c1c(NC(=O)c2cccs2)sc2c1CCC(=O)C2,2.73% (active)
20,Cc1nc2ccccc2c(/C=C/c2ccccc2)c1C(=O)/C=C/c1ccc(C(F)(F)F)cc1,-26.9% (active)

row,SMILES,growth
1,Nc1ccccc1-c1n[nH]c(=O)[nH]c1=O,105%
2,CC(C)(C)[Si](C)(C)OCC1OC(n2cnc3c(N)ncnc32)CC1OS(C)(=O)=O (stereo not given),104%
3,COc1ccc2nc(-c3ccccc3)cc(C(C)=O)c2c1,84.8%
4,CCN1C(=O)N(CC)C2C1NN=c1s/c(=C\c3ccco3)c(=O)n12 (stereo not given),-20.3% (active)
5,COc1ccc2c(c1)C/C(=C\c1cc(-c3ccc4c(c3)OCO4)n[nH]1)C2=O,88.3%
6,O=C(O)c1cn(C2CC2)c2cc(N3CCN(C(=O)N/N=C/c4cccc5ccccc45)CC3)c(F)cc2c1=O,97.8%
7,O=C1Nc2ccccc2C12Nc1cc(Cl)ccc1S2 (stereo not given),71.6%
8,Cn1c2ccccc2c2ssc(=S)c21,43.5%
9,Cc1ccsc1C(=O)CC(=O)C(F)(F)C(F)(F)C(F)(F)F,107%
10,COc1cc(NC(=O)CSc2nc3ccc(Cl)cc3c(=O)n2-c2ccc(F)cc2)cc(OC)c1OC,106%
11,Cc1cc(=O)[nH]c(N/N=C/c2ccccc2O)n1,71.3%
12,COc1cc(CC(=O)c2ccc(O)c(OC)c2)ccc1O,87%
13,Cc1csc(Nc2nc(-c3cccc(Cl)c3)nc(C(Cl)(Cl)Cl)n2)n1,-10.2% (active)
14,COc1ccc(C(Cn2ccnc2)Sc2ccc(Cl)c(Cl)c2)cc1 (stereo not given),70.7%
15,CCN(CC)CCCN1C(=O)c2c(c(C)c3c(oc4ccc(O)cc43)c2C)C1=O,-5.12% (active)
16,Cn1ccnc1C(=O)/C=C/c1ccccc1,8.05% (active)
17,CC(C)CC(NC(=O)OCC1c2ccccc2-c2ccccc21)C(=O)O (stereo not given),105%
18,Cc1cc(O)c(=O)cc2c1C[C@H]1CC(C)(C)/C=C/C[C@]3(C)Oc4cc(=O)c(O)cc(C)c4C[C@H]3C[C@H](O)[C@@]1(C)O2,-19.8% (active)
19,COc1ccc(C(=O)/C=C/C23c4ccccc4C(c4ccccc42)C2C(=O)NC(=O)C23)cc1 (stereo not given),92%
20,COc1cccc(-c2nc(-c3ccc(NC(=O)c4ccccc4)cc3)[nH]c2-c2ccnc(Br)c2)c1,-34% (active)
